From PubChem BioAssay come the findings set out here.

Results filed as inconclusive are left out. Active and inactive are the calls of the source. Unless noted, how the calls were made is not given here.

Assay [1] in a line: reducers of polyQ inclusions in PC12 cells, cell-based, NGF-treated PC12, GFPQ80 (AID 1614).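 Further: lower means fewer inclusions and 0 means no inclusions at all.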 The conditions noted are these: PC12 NGF-treated GFP-polyQ80 inclusion reduction.
Assay [2] has as its target ATP-dependent translocase ABCB1 (Homo sapiens) (UniProt P08183). Description: MDR1 (ABCB1) efflux transporter inhibition, cell-based (AID 377; in the data active means fluorescence slope change above about 50%). Particulars: MDR1-expressing cells, fluorescent substrate accumulation slope; stronger effect = higher value; concentration not given here.
Assay [3] deals with Neuropilin-2 / VEGF-C interaction (human). Description: inhibitors of NRP2–VEGF-C binding, biochemical, microplate binding format, z-score (AID 743281). Particulars: microplate NRP2/VEGF-C binding assay; stronger effect = lower value.
A short description of assay [4]: growth inhibition of DIPG glioma cells, dose response, cell-based, SU-DIPG-XVII, MIPE5.0, CellTiter-Glo, qHTS (AID 1347060; cut-off not given, nearly all actives have AC50 up to about 26 µM;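 on AC50: cells exposed to compound for 48 hours before viability readout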). The conditions noted are these: SU-DIPG-XVII viability, CellTiter-Glo ATP luminescence. For orientation: In ATP-based viability assays light output follows the ATP content of the culture.
A short description of assay [5]: growth inhibition of DIPG glioma cells, dose response, cell-based, SU-DIPG-XIII, MIPE4.0, CellTiter-Glo, qHTS (AID 1347061; cut-off not given, nearly all actives have AC50 up to about 37 µM;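 further: cells exposed to compound for 48 hours before readout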). Particulars: SU-DIPG-XIII viability, CellTiter-Glo ATP luminescence.
Assay [6] in a line: growth inhibition of DIPG glioma cells, dose response, cell-based, SU-DIPG-IV, MIPE4.0, CellTiter-Glo, qHTS (AID 1347063; cut-off not given, nearly all actives have AC50 up to about 30 µM;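 further: compound exposure lasted 48 hours before the viability readout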). Particulars: SU-DIPG-IV viability, CellTiter-Glo ATP luminescence.
A short description of assay [7]: growth inhibition of DIPG glioma cells, dose response, cell-based, SU-DIPG-XIII, MIPE5.0, CellTiter-Glo, qHTS (AID 1347064; cut-off not given, nearly all actives have AC50 up to about 23 µM;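 on AC50: cells exposed to compound for 48 hours before the viability read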). The conditions noted are these: SU-DIPG-XIII viability, CellTiter-Glo ATP luminescence.
Assay [8] is described as follows: JHH-DIPG-1 glioma cell viability, MIPE5.0 library, CellTiter-Glo luminescence, qHTS (AID 1347067; cut-off not given, nearly all actives have AC50 up to about 26 µM;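 further: cells exposed to compound for 48 hours before readout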). Particulars: JHH-DIPG-1 glioma viability, CellTiter-Glo ATP luminescence.
Assay [9] in a line: SU-DIPG-XXV glioma cell viability, MIPE5.0 library, qHTS (AID 1347068; cut-off not given, nearly all actives have IC50 up to about 30 µM). For orientation: Quantitative high-throughput screening tests each substance at several concentrations.
The nature of assay [10]: circadian clock period modulators, cell-based, LOPAC library, luminescence reporter (AID 2774).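 Further: values are relative to mean of DMSO wells on each plate.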 The conditions noted are these: circadian reporter cells, at 7 µM, actives lie on both sides.
Assay [11] deals with Hepatitis C virus NS3 helicase. Description: HCV NS3 helicase inhibitors, primary screen, biochemical, fluorescence polarization, LOPAC1280 library (AID 687035; in the data active means inhibition above about 37%). The conditions noted are these: Purified HCV NS3 helicase, Cy5-dT15 ssDNA binding fluorescence polarization; stronger effect = higher value; concentration not given here. A general note: Fluorescence polarisation rises when a labelled molecule tumbles more slowly, as on binding a larger partner.

A short description of assay [12]: Cy5 fluorescence quenching or enhancement artefacts, artefact control for HCV NS3 helicase inhibitor project, biochemical, LOPAC1280 (AID 687037). The conditions noted are these: Cy5-DNA-NS3h complex fluorescence interference counterscreen.
A short description of assay [13]: phospholipid biosynthesis inhibitors in animal cells, primary screen, cell-based, LOPAC library, screen 4 (AID 1347384). Particulars: phospholipid biosynthesis inhibition screen, at 10 µM.
Assay [14] in a line: growth inhibition of DIPG glioma cells, dose response, cell-based, JHH-DIPG-1, MIPE4.0, CellTiter-Glo, qHTS (AID 1347062; cut-off not given, nearly all actives have AC50 up to about 27 µM;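 on AC50: cells exposed to compound for two days before readout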). The conditions noted are these: JHH-DIPG-1 viability, CellTiter-Glo ATP luminescence.
A short description of assay [15]: viability loss in pontine glioma line – cell-based, SU-DIPG-XXV, MIPE5.0, CellTiter-Glo, qHTS, dose response (AID 1347065; cut-off not given, nearly all actives have AC50 up to about 26 µM;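 further: cells exposed to compound for 48 hours before ATP readout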). The conditions noted are these: CellTiter-Glo ATP luminescence.
Assay [16] in a line: SU-DIPG-VI glioma cell viability, MIPE4.0 library, CellTiter-Glo luminescence, qHTS (AID 1347066; cut-off not given, nearly all actives have AC50 up to about 30 µM;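 further: cells exposed to compound for 48 hours before readout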). Particulars: CellTiter-Glo ATP luminescence.
Assay [17] can be described thus: modifiers of HSF1 nuclear foci, imaging, Selleck Cancer Library (AID 1347162; in the data active means plate-normalised HSF1 focus index below about 0.46). The conditions noted are these: human cells, at 10 µM; SSMD: measured here: HSF1 foci SSMD mean; cell count: measured here: cell number; plate-normalised HSF1 focus index: stronger effect = lower value.

Sequence of ATP-dependent translocase ABCB1 (Homo sapiens) (P08183 whole entry, looked up): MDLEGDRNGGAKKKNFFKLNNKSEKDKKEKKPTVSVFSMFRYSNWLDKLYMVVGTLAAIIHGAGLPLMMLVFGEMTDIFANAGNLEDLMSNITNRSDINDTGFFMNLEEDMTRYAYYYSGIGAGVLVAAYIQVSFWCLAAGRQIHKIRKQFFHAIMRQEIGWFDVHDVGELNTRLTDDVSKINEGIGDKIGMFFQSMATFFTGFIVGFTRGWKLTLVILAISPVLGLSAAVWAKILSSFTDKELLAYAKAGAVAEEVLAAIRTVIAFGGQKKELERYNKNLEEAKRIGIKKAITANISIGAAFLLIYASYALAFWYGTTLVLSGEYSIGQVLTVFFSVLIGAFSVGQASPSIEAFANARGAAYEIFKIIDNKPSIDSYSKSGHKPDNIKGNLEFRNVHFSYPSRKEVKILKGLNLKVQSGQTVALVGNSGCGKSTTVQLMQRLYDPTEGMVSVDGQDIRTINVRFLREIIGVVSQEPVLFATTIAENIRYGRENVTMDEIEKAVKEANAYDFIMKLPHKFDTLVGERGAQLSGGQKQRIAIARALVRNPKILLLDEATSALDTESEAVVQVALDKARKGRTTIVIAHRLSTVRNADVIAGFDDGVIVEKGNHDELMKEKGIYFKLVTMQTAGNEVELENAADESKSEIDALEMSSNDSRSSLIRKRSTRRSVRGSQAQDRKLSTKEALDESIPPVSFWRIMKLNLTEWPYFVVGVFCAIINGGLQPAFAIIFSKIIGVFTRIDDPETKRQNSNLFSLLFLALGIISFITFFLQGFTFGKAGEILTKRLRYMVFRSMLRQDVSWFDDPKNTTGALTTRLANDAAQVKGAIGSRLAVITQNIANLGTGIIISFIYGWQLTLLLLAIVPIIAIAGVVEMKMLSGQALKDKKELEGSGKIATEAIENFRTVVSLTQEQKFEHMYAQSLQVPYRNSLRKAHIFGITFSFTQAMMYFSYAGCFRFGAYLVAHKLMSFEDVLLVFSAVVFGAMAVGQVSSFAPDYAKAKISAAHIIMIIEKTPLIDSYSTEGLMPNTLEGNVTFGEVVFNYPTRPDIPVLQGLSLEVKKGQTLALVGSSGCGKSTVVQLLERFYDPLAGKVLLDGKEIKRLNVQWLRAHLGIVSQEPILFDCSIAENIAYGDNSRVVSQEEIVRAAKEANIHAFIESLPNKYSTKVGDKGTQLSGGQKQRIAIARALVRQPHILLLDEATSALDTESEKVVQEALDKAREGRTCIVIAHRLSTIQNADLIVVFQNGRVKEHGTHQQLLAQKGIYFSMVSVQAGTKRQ

Take `Cc1cccc(Nc2ccccc2C(=O)O)c1C`: the inclusion score in assay [1] is 1.5.

For `C[C@H](CCC(=O)O)[C@H]1CC[C@H]2[C@@H]3C(=O)C[C@@H]4CC(=O)CC[C@]4(C)[C@H]3CC(=O)[C@]12C`, the fluorescence slope change in assay [2] is 97.9% (active). In assay [3], the z-score is -0.00555 (inactive).

The molecule `CCCN(CCC)S(=O)(=O)c1ccc(C(=O)O)cc1` came in with an inclusion score in [1] of 2.

As usually defined, the AC50 is the midpoint of the concentration-response curve, whichever way the signal moves. For the molecule `CC[C@H](C)C(=O)O[C@H]1C[C@H](O)C=C2C=C[C@H](C)[C@H](CC[C@@H](O)C[C@@H](O)CC(=O)O)[C@H]21`, in assay [3], the z-score is 0.492 (inactive). Besides, the AC50 in assay [4] was 23.5 µM (active). The molecule was called inactive in [5], in assay [6], in [7], in [8] and in assay [9].

For orientation: inhibition means the drop in the measured response relative to a control, in per cent. In the case of `C[C@]12CCC(=O)C=C1CC[C@@H]1[C@@H]2C(=O)C[C@@]2(C)[C@H]1CC[C@]2(O)C(=O)CO`, the fluorescence slope change in assay [2] was 29.4% (inactive). For the same molecule, in assay [10], the period change was -0.215 h (inactive). For the same molecule, the inhibition in [11] was 1% (inactive). Also, in assay [12], the fluorescence ratio (interference) is 1 (inactive). Moreover, in assay [3], the z-score is 0.291 (inactive). Besides, the outcome in [13] was inactive.

`CN(C)CC/C=C1\c2ccccc2COc2ccccc21`: the fluorescence slope change in assay [2] was 109% (active). The period change in assay [10] is 0.025 h (inactive). The inhibition in [11] is -5% (inactive). The fluorescence ratio (interference) in [12] is 1 (inactive). For the same molecule, the molecule was called inactive in assay [13].

In the case of `CC(C)C1CCC(C(=O)N[C@H](Cc2ccccc2)C(=O)O)CC1` (stereo partly specified), in assay [3], the z-score was -0.458 (inactive). For the same molecule, the molecule was classed as inactive in [4], in [5], in assay [14], in assay [6], in assay [7] and in assay [15]. Besides, the result in assay [16], in assay [8] and in assay [9] was inactive.

`CC(C)Oc1ccc2c(=O)c(-c3ccccc3)coc2c1`: in assay [3], the z-score is 0.0143 (inactive). For the same molecule, the call in assay [4], in assay [5], in assay [14], in assay [6], in assay [16] and in [8] was inactive. For the same molecule, the molecule was classed as inactive in [9].

Regarding `CN[C@@H]1[C@H](O)[C@H](NC)[C@H]2O[C@@]3(O)C(=O)C[C@@H](C)O[C@H]3O[C@@H]2[C@H]1O`, the fluorescence slope change in assay [2] was 67% (active). In assay [1], this molecule had an inclusion score of 1.5. The AC50 in assay [5] is 4.69 µM (active); in assay [14], 1.05 µM (active); in assay [6], 0.332 µM (active); in assay [16] it was 1.48 µM (active).

As for `COc1ccccc1N1CCN(CCCNc2cc(=O)n(C)c(=O)n2C)CC1`, in assay [10], the period change is 0.18 h (inactive). Also, the inhibition in [11] is -4% (inactive). For the same molecule, the fluorescence ratio (interference) in assay [12] is 1 (inactive). The z-score in assay [3] is -0.551 (inactive). The outcome in assay [13] was inactive.

For the molecule `CCC(=O)O[C@]1(C(=O)CCl)[C@@H](C)C[C@H]2[C@@H]3CCC4=CC(=O)C=C[C@]4(C)[C@@]3(F)[C@@H](O)C[C@@]21C`, the result in assay [4], in assay [5], in assay [14], in assay [7], in assay [16] and in assay [8] was inactive.

`CN1CCN(CCCN2c3ccccc3Sc3ccc(C(F)(F)F)cc32)CC1`: the fluorescence slope change in assay [2] is 134% (active). The period change in [10] is 0.025 h (inactive). In addition, the inhibition in [11] was -6% (inactive). Further, in assay [12], the fluorescence ratio (interference) was 0.9 (inactive). In addition, in assay [3], the z-score was 0.311 (inactive). Moreover, the figures for the half-maximal activity concentration (AC50) in [5], in assay [15] and in assay [8] were 18.7 µM (active), 18.6 µM (active) and 23.5 µM (active), respectively. Also, the call in assay [14], in assay [16] and in assay [13] was inactive.

As to `CC(=O)OCC(=O)[C@@]1(O)CC[C@H]2[C@@H]3CCC4=CC(=O)CC[C@]4(C)[C@H]3C(=O)C[C@@]21C`, the period change in assay [10] is -0.03 h (inactive). The inhibition in assay [11] was -3% (inactive). Besides, the fluorescence ratio (interference) in [12] was 0.9 (inactive). The outcome in [5], in assay [14], in assay [6], in assay [15], in [16] and in assay [8] was inactive. In addition, the molecule was called inactive in assay [9] and in assay [13].

Consider `CCCN1C[C@H](CSC)C[C@@H]2c3cccc4[nH]cc(c34)C[C@H]21`, for which the fluorescence slope change in assay [2] is 72.8% (active). The same molecule came in with an inclusion score in assay [1] of 2. Besides, in assay [10], the period change is 0.02 h (inactive). Moreover, the inhibition in [11] was -6% (inactive). Moreover, in assay [12], the fluorescence ratio (interference) was 1 (inactive). Further, the molecule was called inactive in assay [13].

Regarding `CC(=O)OCC(=O)[C@@]1(O)CC[C@H]2[C@@H]3CCC4=CC(=O)C=C[C@]4(C)[C@H]3[C@@H](O)C[C@@]21C`, the molecule was called inactive in assay [5], in assay [14], in assay [7], in assay [15], in [16] and in assay [8]. Also, in assay [9], the result was inactive.

Consider `NC(N)=NC(=O)c1nc(Cl)c(N)nc1N`, for which, in assay [1], the inclusion score is 2. Further, the period change in assay [10] was 0.02 h (inactive). Moreover, the inhibition in [11] was 1% (inactive). Besides, the fluorescence ratio (interference) in assay [12] is 0.9 (inactive). In assay [3], the z-score was -0.147 (inactive). For the same molecule, the result in assay [4], in [14], in assay [7], in assay [15], in assay [16] and in [8] was inactive. For the same molecule, the molecule was classed as inactive in assay [9] and in assay [13]. Moreover, the AC50 in assay [5] is 14.8 µM (active).

On to `CNC(=O)Oc1ccc2c(c1)[C@]1(C)CCN(C)[C@@H]1N2C`, for which the inclusion score in assay [1] is 2. For the same molecule, the period change in assay [10] was 0.16 h (inactive). Besides, the inhibition in [11] was -2% (inactive). The fluorescence ratio (interference) in assay [12] is 1 (inactive). In addition, in assay [13], the molecule was classed as inactive.

Consider `Cc1c(OCC(F)(F)F)ccnc1CS(=O)c1nc2ccccc2[nH]1` (stereo unspecified), for which the inclusion score in [1] turned out to be 2. The period change in assay [10] was -0.035 h (inactive). In addition, the inhibition in assay [11] was -2% (inactive). Besides, the fluorescence ratio (interference) in assay [12] was 1 (inactive). The z-score in [3] was 0.0966 (inactive). The result in assay [4], in assay [6], in [7], in assay [15], in [16] and in [9] was inactive. In assay [13], the outcome was inactive.

As to `O=C1N=C(O)CN1/N=C/c1ccc(-c2ccc([N+](=O)[O-])cc2)o1`, the fluorescence slope change in assay [2] is 54.9% (active). Besides, in assay [1], the inclusion score is 1.5.

For the molecule `CC(=O)O[C@]1(C(C)=O)CC[C@H]2[C@@H]3C=C(C)C4=CC(=O)CC[C@]4(C)[C@H]3CC[C@@]21C`, the concentration at half-maximal activity (AC50) was 11.8 µM (active) in assay [14] and 8.33 µM (active) in [6]. Also, the molecule was classed as inactive in assay [7], in assay [16] and in [9]. Besides, the SSMD in assay [17] was 0.639. In addition, the cell count in assay [17] stood at 7050. Also, in assay [17], the plate-normalised HSF1 focus index was 1.04 (inactive).

Regarding `C[C@@H]1CC(=O)NN=C1c1ccc(NN=C(C#N)C#N)cc1`, the AC50 in [6] is 23.5 µM (active); in [7] it was 18.6 µM (active); in assay [15] it was 9.34 µM (active).
